Screens deposited in PubChem BioAssay by National Center for Advancing Translational Sciences (NCATS).
An excerpt weighted towards active compounds, which were near 1.9% of everything screened.
PKM2 act: activators of human pyruvate kinase M2; P14618; purified PKM2, Kinase-Glo ATP luminescence, activation; response scale: 0% is enzyme alone, no compound; Potency, µM (doses to about 57.5 µM), for the others: at the top dose activation, most hits filed as activators; actives 0.34% (n = 260,000); AID 1631; further: potency means the concentration at half of the fitted maximal effect; on the % scale 0 is the no-effect control and ±100 the full control effect; nearly all actives have a fitted effect of over 55% in size
Target sequence (P14618 whole entry, looked up): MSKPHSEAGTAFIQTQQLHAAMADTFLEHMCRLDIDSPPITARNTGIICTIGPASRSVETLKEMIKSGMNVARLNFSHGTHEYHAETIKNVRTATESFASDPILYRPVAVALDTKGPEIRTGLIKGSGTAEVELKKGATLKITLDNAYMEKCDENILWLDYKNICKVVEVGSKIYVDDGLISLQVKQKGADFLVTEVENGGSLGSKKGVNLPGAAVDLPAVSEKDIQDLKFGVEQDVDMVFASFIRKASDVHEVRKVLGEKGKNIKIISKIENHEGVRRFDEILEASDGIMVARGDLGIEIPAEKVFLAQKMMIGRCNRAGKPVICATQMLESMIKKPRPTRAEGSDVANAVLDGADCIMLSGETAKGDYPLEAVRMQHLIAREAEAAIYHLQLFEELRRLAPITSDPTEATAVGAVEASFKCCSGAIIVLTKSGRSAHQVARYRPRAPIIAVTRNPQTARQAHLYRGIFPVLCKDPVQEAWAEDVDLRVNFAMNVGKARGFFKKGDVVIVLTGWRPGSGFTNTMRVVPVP
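Kinase-Glo luminescence reports ATP generated from ADP (0.1 mM) and PEP (0.5 mM) by purified hPK-M2 after 1 h at room temperature, pH 7.2 imidazole buffer; intermediate enzyme activity allows detecting inhibitors and activators.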
IL-2 act: activators of IL-2. activation, % (series mostly up to about 46 µM). actives 0.065% (n = 360,000). IL-2 activation reporter assay, cell-based qHTS; stimulated with anti-CD3/CD4/CD28 beads; in transgenic mouse T cells; in the data active means activation above about 50%; inconclusive means mostly about 30% to 49%; further: 0% is about no effect
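Unstimulated transgenic mouse T cells, 750 per well, received compound and, after 60 minutes, anti-CD3/anti-CD4 bead plus anti-CD28 stimulation. EGFP and DsRed were quantified after 18 hours.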
ClpP mod: qHTS Assay for Activators of ClpP; ATP-dependent Clp protease proteolytic subunit (Bacillus subtilis (strain 168)), P80244; purified B. subtilis ClpP, FRET peptide cleavage, 20 min; Potency, µM (doses to about 57.5 µM), for inactives: at the highest dose activity change, negative = active; actives 1.9% (n = 340,000); active means well fitted falling curve with a large enough effect; inconclusive means small, poorly fitted or top-dose-only effect; inactive means no such curve, though single readings can be large or run the other way; further: potency means the concentration at half of the fitted maximal effect; the source files actives as falling curves though it sought activators and does not explain the sign; nearly all actives have a fitted effect of over 65% in size
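Purified B. subtilis ClpP, 10 microg/mL final in Tris/HCl pH8 with KCl, BSA, glycerol and Tween-20, cleaved an Abz/nitrotyrosine-quenched decapeptide. Fluorescence (ex 320, em 430) was read at 0 and 20 min at room temperature. Delta was normalized to 5.8 microM ADEP and DMSO/no-enzyme controls.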
Integrin act MD: activates integrin-mediated alleviation for muscular dystrophy; alpha7betagal myoblasts, beta-gal FDG fluorescence, 48 h; Potency, µM (series often up to 38.3 µM), inactives show top-dose activation, most hits filed as activators; actives 0.064% (n = 350,000);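 further: potency means the concentration at half of the fitted maximal effect; 100% = response of the positive control SU9516; nearly all actives have a fitted effect of over 60% in size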
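alpha7betagal+/- myoblasts (passage 13, 250/well) treated 48 h at 37C with compounds at 1:260 dilution of DMSO stock. Lysed, then beta-galactosidase activity read as FDG fluorescence (ex 480/em 540) after 30 min, with pre-read for autofluorescence.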
Pin1 inhibitor: blocks the human prolyl isomerase Pin1; actives 0.009% (n = 390,000); Q13526; Pin1 FP peptide displacement, HiFluor488, 10 min; Potency, µM (top dose mostly 115 µM), inactives show top-dose activity, negative = inhibition, usual class: inhibitors; active means well fitted inhibition curve with a large enough effect in the polarisation, with a control signal flat, not every such curve was filed as active; inconclusive means small, poorly fitted or top-dose-only effect, or effect the other way, or a change in a side signal; inactive means no such curve, though single readings can be large or run the other way; the % refers to the polarisation; further: potency means the concentration at half of the fitted maximal effect; on the % scale 0 is the no-effect control and ±100 the full control effect
USP2a inh: inhibitors of human ubiquitin-specific protease USP2a; USP2 core, Ub-CHOP2 coupled fluorogenic reporter, 485/531; AID 463254; O75604; actives 0.01% (n = 330,000); Potency, µM (doses to about 38.3 µM), inactives show top-dose activity change, negative = inhibition, usual class: inhibitors;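 further: potency means the concentration at half of the fitted maximal effect; plate controls were DMSO wells for no effect and full inhibition by NEM control for full effect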
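Cell-free coupled assay: 10nM USP2 core preincubated 30min RT with compound in Tris-HCl pH 8.0/CaCl2/CHAPS buffer, then 25nM Ub-CHOP2 and 25nM reporter substrate; fluorescence (Ex 485/Em 531) read after 60min RT, normalized to NEM inhibition, concentration-response curves fitted.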
* marks the source's active call; other numbers are inactive results; ? = inconclusive; · = not tested or not shown; ! = not confirmed by another sample; [ ] = remark or other dose. Unless noted, the call rests on the fitted dose curve; in most records, active means well fitted curve in the direction sought with a large enough effect; inconclusive means small, poorly fitted or top-dose-only effect, or another doubt; inactive means no such curve, though single readings can be large; an effect the other way counts as inactive or inconclusive.

SMILES | PKM2 act | IL-2 act | ClpP mod | Integrin act MD | Pin1 inhibitor | USP2a inh
CCc1ccccc1N(C)C | · | · | 1% | · | · | ·
O=c1c2ccccc2sn1-c1ccc(S(=O)(=O)N2CCCCC2)cc1 | · | -1 | -1% | -62% | 3% | ·
COc1ccc(N(CC(=O)NCCC(C)C)C(=O)c2snc(C(=O)NC3CCCCC3)c2N)c(OC)c1 | 1% | -1 | · | 10µM* | 12% | -1%
Cc1ccc2nc(NC(=O)CSc3nncc(=O)n3N)sc2c1 | -26% | -1 | 25µM* | 14% | -2% | 7%
Cc1ccccc1CN1CCc2nc(Nc3ccc4c(c3)OCCO4)ncc2C1 | · | · | -5% | · | -7% | ·
Cc1ccc(-c2nc3cnccn3c2Nc2ccc3c(c2)OCO3)o1 | 10µM* | 1 | -3% | 9% | 2% | 3%
O=C(NCc1ccco1)c1ccc(-c2ccc(F)c(F)c2)c2ccoc12 | · | -1 | 35µM* | · | · | ·
CCn1c(=O)n(CC)c2cc(N3CCCC3)c(NC(=O)c3cc(Br)ccc3OC)cc21 | · | -1 | 0% | 41% | -1% | 1%
N#Cc1nc(-c2ccco2)oc1NCCN1CCOCC1 | -4% | -1 | 13µM* | -15%[7.66 µM] | -2% | 0%
CCN(CC)CCNC(=O)c1c2c(nc3ccccc13)C(=O)N(C1CCCCC1)C2 | · | · | 28µM* | · | 1% | ·
O=C(N/N=C/c1ccccc1)c1cc(=O)[nH]c2ccccc12 | 2% | 0 | -16% | 28% | 13% | 0%
CC1=CC(C)C2C(=O)N(O)C(=O)C2C1 (stereo unspecified) | -1% | 0 | -5% | 7% | -1% | 3%
COc1cccc(N2C(=O)c3ccccc3C2=O)n1 | · | · | · | · | 0% | ·
Cc1cccc(C(=O)NCC(=O)OCC(=O)c2ccc3ccccc3c2)c1 | · | · | ? | · | 12% | ·
C(=C\c1ccnc2ccccc12)/c1ccc(N(Cc2ccccc2)Cc2ccccc2)cc1 | · | · | 0% | · | · | ·
CCC(c1nnnn1Cc1ccccc1)N(Cc1ccccc1)Cc1cc2cc(C)ccc2[nH]c1=O (stereo unspecified) | · | · | ? | · | 1% | ·
Cc1ccccc1CN1Cc2cccc3c2[C@H](C=CC3)CC1=O | · | · | 2% | · | · | ·
Cc1ccc(C(=O)NCC(=O)OCC(=O)NC(C)C2CC3CCC2C3)cc1 (stereo unspecified) | · | -6 | 32µM* | -9% | -2% | 0%
Cc1cc[n+]2c3c(cccc13)CCC2 | -12% | 1 | 25µM* | -24%[7.66 µM] | -3% | 5%
O=C(Nc1ccc2c(c1)N(S(=O)(=O)c1cccs1)CCC2)c1c(F)cccc1F | · | -5 | 11µM* | -33% | 21% | 0%
COc1ccc(-c2[nH]c(-c3cccc(OC)c3)nc2SCC(=O)NC2CCCC2)cc1 | -3% | -4 | 25µM*! | 1% | 9% | -7%
COc1cc(OC)cc(C(=O)N=c2sc3ccccc3n2C)c1 | 2% | -1 | 4% | 7% | -1% | 0%
Cc1cc(C(F)(F)F)c2c(C)nn(CCc3nn[nH]n3)c2n1 | -2% | 1 | 18µM* | 0% | -5% | -1%
CCOc1cc2[nH]c(=O)n(CCCCC(=O)NCc3ccco3)c(=O)c2cc1OCC | -16% | -3 | 35µM* | 6% | -1% | 1%
O=C(Nc1ccncc1)c1ccc2c(c1)C(=O)N(C1CCCCC1)C2=O | -5% | -4 | 1% | 16% | -1% | 3%
CC1(C)OC(=O)C2(Cc3cc(C(F)(F)F)ccc3N3CCCCC32)C(=O)O1 (stereo unspecified) | · | · | 80% | · | 3% | ·
